Hits are enriched below; roughly 4.5% of the tested compounds scored in any of these assays.
FBA Mtb inh: Mtb fructose-bisphosphate aldolase inhibition | P9WQA3 | purified M. tuberculosis FBA, fluorescence read-out | inhibition, % at 1 µM | hit rate 2.3% among 360,000 | AID 588726; in the data active means inhibition above about 27%;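 further: 0% = vehicle and 100% = reference inhibitor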
Target sequence (P9WQA3 whole entry, looked up): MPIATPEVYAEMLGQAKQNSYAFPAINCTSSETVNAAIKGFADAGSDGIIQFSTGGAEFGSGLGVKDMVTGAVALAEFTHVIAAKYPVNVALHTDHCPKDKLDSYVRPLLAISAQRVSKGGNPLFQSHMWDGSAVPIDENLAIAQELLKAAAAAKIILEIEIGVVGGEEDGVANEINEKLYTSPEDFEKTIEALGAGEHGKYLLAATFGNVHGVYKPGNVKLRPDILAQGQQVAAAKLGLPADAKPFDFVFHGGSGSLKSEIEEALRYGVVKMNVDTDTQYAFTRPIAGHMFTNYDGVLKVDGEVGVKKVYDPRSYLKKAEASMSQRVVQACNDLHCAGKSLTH
PrPC surface inh: cell surface PrPC inhibition, primary TR-FRET screen; P04156; TR-FRET read-out; inhibition, % at 13.8 µM; hit rate 0.43% among 370,000; AID 720596; in the data active means inhibition above about 24%; further: 0% = median of the test wells and 100% = reference compound wells
PrP UTR inh: inhibition of PrP 5' UTR reporter expression. cell-based PrP 5' UTR mRNA reporter, plate reader. inhibition, % (no concentration beside the values). hit rate 0.35% among 340,000. AID 488862; in the data active means inhibition above about 52%; further: 0 = median of the neutral control wells
BJeLR lethal: kills HRASV12-expressing BJeLR cells. BJeLR (HRASV12) viability, CellTiter-Glo ATP luminescence, 48 h. inhibition, % (no concentration beside the values). hit rate 0.17% among 300,000. AID 1554; in the data active means inhibition above about 50%
GDH-TPI counter: GDH-TPI coupled enzyme inhibition counter-screen. GDH-TPI coupled enzyme counterscreen, NADH absorbance. hit rate 1.2% among 360,000. inhibition, % at 4.8 µM. AID 588335; in the data active means inhibition above about 30%;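 further: 0% = DMSO wells and 100% = wells lacking the enzyme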
PfHsp40 rescue: compounds rescuing yeast from Plasmodium falciparum HSP40 toxicity | S. cerevisiae expressing PfHsp40, growth rescue, ATP luminescence | growth rescue, % at 12.5 µM | hit rate 0.68% among 340,000; in the data active means growth rescue above about 28%, passing the limit was not always enough;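 further: yeast W303a lacking pdr1 and pdr3 grown in galactose medium; growth measured after three days at 30 °C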
Active calls of the source: *; · = no result shown; + = active, no number; ! = not confirmed by another sample.

SMILES	FBA Mtb inh	PrPC surface inh	PrP UTR inh	BJeLR lethal	GDH-TPI counter	PfHsp40 rescue
CCOC(=O)c1sc2nc(N3CCOCC3)c3c(c2c1N)CCC3	125*	6	-23	-11	30	-1
COCCn1c(=N)c(C(=O)NCCc2ccc(OC)cc2)cc2c(=O)n3cccc(C)c3nc21	5	-35	-4	2	8	-1
COC(=O)C1CN(Cc2cn(Cc3ccccc3)nn2)CCS(=O)(=O)N1Cc1ccc(OC)cc1 (stereo unspecified)	·	-3	·	·	·	·
O=C(Nc1nccs1)c1ccc(-c2ccc(Cl)cc2)o1	1	14	-62	9	54*	0
COc1ccc(-c2cc(-c3c(O)c(OC)c4occc4c3OC)[nH]n2)cc1OC	1	4	-24	5	7	31*
Brc1ccc(-c2cn3cccnc3n2)cc1	139*	-14	-40	·	17	3
CCCC1CCC2(CCC(=O)N2CCSc2ccccc2)CC1 (stereo unspecified)	·	11	·	·	·	·
Cc1cc2c(c(=O)o1)[C@@]1(C(=O)N(C)c3ccccc31)C1=C(CCCC1=O)O2	·	-4	·	·	·	·
c1ccc(-c2ccc(OCCCn3cncn3)cc2)cc1	5	12	-18	·	11	269*
Cc1cccc(C(C)Nc2ccc([N+](=O)[O-])cn2)c1 (stereo unspecified)	-7	-13	-19	-12	31*	3
CC(C)n1c(O)c(N=NC(=O)CNC(=O)CCc2ccccc2)c2ccccc21	-2	-11	-28	6	31*	2
O=[N+]([O-])c1ccc(N/N=C/c2cccnc2)cc1	-12	-34	-31	-1	6	4
O=C(Cc1ccc(Cl)cc1)Nc1cccc(-c2nnc(-c3ccco3)o2)c1	8	-6	-12	8	20	-1
CC1(C)OC(=O)C2=C(CC(CCc3ccccc3)OC2CCc2ccccc2)O1 (stereo unspecified)	·	2	·	·	·	·
C#CCNC(=O)C[C@H]1C[C@@]2(C(=O)OC)C(=C[C@H](COCc3ccccc3)O[C@@H]2C)N(Cc2ccc(Cl)cc2Cl)C1=O	·	-3	·	·	·	·
CN(Cc1ccccc1)S(=O)(=O)c1cccc(C(=O)OCc2ccc(C(F)(F)F)cc2)c1	·	3	·	·	·	·
CC(C)(C)C1CCc2c(sc(NC(=O)CSc3ncn[nH]3)c2C#N)C1 (stereo unspecified)	-1	-4	3	-2	5	1
Cc1nc(Nc2ccc(Cl)c(Cl)c2)sc1C(=O)Nc1ccccc1	3	19	-20	8	6	103*
Cc1cc(-c2nc3ccccc3s2)ccc1N	+	-5	28	·	37*	0
COc1cc(-c2noc(C)c2-c2ccc3[nH]ccc3c2)cc(OC)c1OC	4	·	-17	13	6	2
O=C(Nc1ccc(F)cc1)OCc1cn(Cc2cccc(Cl)c2)nn1	·	9	·	·	·	·
CC(C)(C)c1cc(CCC(=O)NNC(=S)NC(=O)c2ccccc2)cc(C(C)(C)C)c1O	2	·	22	10	8	508*
CCC(=O)N/N=C/c1ccc(-c2ccc([N+](=O)[O-])cc2)o1	-6	-47	-23	-3	23	-1
CC(C)N(Cc1ccccc1)C(=S)NCCN1CCOCC1	4	12	-17	-6	2	35*
CCOC(=O)c1c[nH]c(=S)n(-c2ccccc2)c1=O	-4	3	-26	-4	39*	-2
SMILES	FBA Mtb inh	PrPC surface inh	PrP UTR inh	BJeLR lethal	GDH-TPI counter	PfHsp40 rescue
CC(=O)c1c[nH]c(C(=O)NCc2ccccc2Cl)c1	1	1	-14	9	9	-2
C/C(=N\NC(=O)c1ccncc1)c1ccc(N2CCOCC2)cc1	1	-1	-15	·	17	-1
COc1cc(OC)cc(C(=O)NCC2CCCO2)c1 (stereo unspecified)	-1	-7	-26	4	-4	0
CCOC(=O)c1oc2nc(CC(C)C)c3c(c2c1N)CCC3	178*	2	-22	-2	5	1
N=c1nc(-c2ccccc2)ccn1O	-15	-7	-24	-4	39*	0
CC(=O)c1cccc(NC(=O)/C(=C\c2ccco2)NC(=O)c2cccs2)c1	-11	-9	0	4	32*	-1
CN(C)c1ccc(/C=N/NC(=O)C(=O)N2CCCCCC2)cc1	4	-1	-9	9	36*	-1
O=C(NN1C(=O)c2ccccc2NC1c1ccoc1)c1ccccc1 (stereo unspecified)	8	-2	-8	-1	1	1
CN(C)S(=O)(=O)c1cccc(NC(=S)N/N=C/c2ccco2)c1	4	3	·	13	52*	3
O=C(O)c1cccc(-c2ccc(/C=N/Nc3ccc([N+](=O)[O-])cc3)o2)c1	-42	-32	-14	15	33*	-1
COc1ccc(C2CC(c3cccc(C(F)(F)F)c3)=NN2c2ccc(S(N)(=O)=O)cc2)cc1 (stereo unspecified)	+	0	3	·	4	0
COC(=O)[C@]12C[C@H](CC(=O)NCc3cccs3)C(=O)N(CCc3ccc(OC)c(OC)c3)C1=C[C@H](COCc1ccccc1)O[C@@H]2C	·	5	·	·	·	·
O=C(COC(=O)c1ccc([N+](=O)[O-])o1)NC1CCCc2ccccc21 (stereo unspecified)	-1	-37	-21	·	-3	262*
Cc1ccc(S(=O)(=O)c2c(N)n(CCCN(C)C)c3nc4ccccc4nc23)cc1	128*	-2	-7	4	42*	0
Cc1cccc2c(N=NC(=O)C(C)n3cnc4ccccc4c3=O)c(O)[nH]c12 (stereo unspecified)	-3	5	-15	0	35*	1
Cc1nnc(SC(C)C(=O)Nc2ccc(Cl)cc2Cl)[nH]c1=O (stereo unspecified)	3	3	-14	·	11	-1
Nc1c(S(=O)(=O)c2cccs2)c2nc3ccccc3nc2n1/N=C/c1cccc(O)c1	19	-8	-32	-8	45*	6
COc1ccc(CN2CCN(c3ccccn3)CC2)c(OC)c1C	+!	-4	-15	5	19	1
COc1ccc(/C=N/Nc2ncnc3scc(-c4ccccc4)c23)cc1OC	3	-1	-54	-13	48*	-1
NC(=S)N/N=C/c1ccc(-c2cccc([N+](=O)[O-])c2)o1	-2	-35	-3	-11	50*	0
O=C(NCCOc1ccc(Cl)cc1)c1ccc2ccccc2n1	-2	-5	-43	2	1	0
Cc1cc(C)c2c3c(sc2n1)C(c1cccc(F)c1)C(C#N)=C(N)O3 (stereo unspecified)	64*	-3	-23	-8	9	2
Cn1c(NCc2ccco2)nc2ccccc21	-4	3	-1	1	-3	0
CCN1CC=C2C(C#N)=C(N)C(C#N)(C#N)C(c3cc(Cl)ccc3Cl)C2C1 (stereo unspecified)	33*	-12	4	-5	14	-2
O=S1(=O)[C@H]2C[C@@H]3C=C[C@@]2(CN1Cc1cccc(F)c1)O3	0	-1	-28	6	13	66*
O=C(O)c1cccc(Nc2c3ccccc3nc3ccccc23)c1	124*	5	-28	-11	0	0
O=C(CN1C(=O)S/C(=C\c2cccs2)C1=O)Nc1ccc(C(=O)O)c(O)c1	-8	-7	-132	-1	49*	1
